In ChEMBL document CHEMBL4513216, “Probing the Open Global Health Chemical Diversity Library for Multistage-Active Starting Points for Next-Generation Antimalarials” (ACS Infect Dis, 2020):
About 8,600 (12%) of roughly 69,000 compounds showed an effect of 50% or more. The sample as a whole holds a higher share of strong results than the screen did.

test system: Plasmodium berghei; experiment: Screen against P. berghei liver stage (PbLuc), transformed with Luciferase, at 10uM; format: functional, HepG2; settings: tested at 10 uM

SMILES	INHIBITION [%]
CC(C)(O)CCc1cccc(C(=O)NCc2nccs2)c1	56.3
CN(C)CC1(O)CCN(C(=O)Cc2ccc3c(c2)CCC3)C1 (stereo not given)	19.5
COCCN(C)C[C@@H]1CCC[C@@H]2CN(c3cc(OC)ncn3)C[C@@H]21	41.5
Cc1c(CN2CCCC2(C)C(=O)NC2CCCC2)cnn1C (stereo not given)	1.62
CCOCCCNC(=O)Cc1cccs1	30.8
Cn1cc(S(=O)(=O)N2CCN(S(=O)(=O)c3ccc(Br)s3)CC2)cn1	43.2
Cc1nnc2n1CCN(Cc1csc(-c3ccsc3)n1)C2	14.4
COc1ccc(CN2CCc3ncnc(OC(C)C)c3CC2)cc1	56.7
O=C(NC1CCCC1)C1CCN(c2cc(-n3ccnc3)ncn2)CC1	48
Cc1cc(NC(=O)CN2CCc3c(nc(C(C)C)n3C)C2)on1	-21.2
O=C1CC(c2ccccc2)C2(CCN(Cc3ccncc3)CC2)N1 (stereo not given)	8.64
COCCNCc1cc2cc(C)cc(C)c2[nH]c1=O	14.6
CCC[C@H]1CN(Cc2cncn2C)C[C@@H]1NC(=O)C1(COC)CCC1	28
Cc1nc(C(C)(C)NC(=O)Nc2ccc(C#N)cc2)no1	79.2
CNc1cc(C(=O)N2CCCCC2CCn2ccnc2C)ccn1 (stereo not given)	64.5
CNC(=O)c1cc(C)n(-c2ccccc2)n1	36.2
CCCc1nc(N(C)CCN2CCCCCC2)c2cnn(C)c2n1	53
CCC=C(C)C(=O)NCCc1csc(N2CCCC2)n1	41.4
CCc1cc(N2CCC(NC3CCOCC3)CC2)nc(N(C)C)n1	29.1
CC(Nc1ncnc2sccc12)c1cnn(C)c1 (stereo not given)	38.7
CCc1nc(C2CCCN2CCn2cncn2)no1 (stereo not given)	16.7
CCCN(Cc1ccccc1O)S(=O)(=O)N(C)CC	-58
Cc1ccc(CNC2CCc3[nH]c(=O)ccc3C2)cc1C (stereo not given)	40.1
Cc1cc(C)n(CC2CCCCN2CC(=O)Nc2nnc(C)s2)n1 (stereo not given)	-16.5

SMILES	INHIBITION [%]
Cc1ccc(-c2nc(CN3CCN(S(=O)(=O)N(C)C)CC3)cs2)o1	52.1
O=c1c2ccc(C(F)(F)F)cc2ncn1CCCN1CCCCC1CO (stereo not given)	56.6
CC(C)N(C(=O)CCc1cccc(F)c1)C1CCOCC1	-6.34
CC(CNS(=O)(=O)c1cccc(Cl)c1)N1CCN(C)CC1 (stereo not given)	46.4
COc1ccccc1[C@@H]1CN(Cc2csc(C(C)=O)c2)C[C@H]1C(=O)O	-82.7
CNC(=O)N1CCC2(CC1)c1ncc(-c3cccc(F)c3)n1CCN2C	63.3
COC(=O)c1ccc(C(=O)NCC(O)c2cccn2C)cc1 (stereo not given)	-52.5
CC(C)COC(=O)N1CCN(C(=O)c2ccc3nccn3c2)CC1	50.1
Cc1cnc(C(=O)N2CCOCC2c2ccccc2)cn1 (stereo not given)	43.6
COc1ccc(CCn2cnc(C#N)n2)cc1	-7.46
CCN(CC)C(=O)Cn1cc(-c2nc(-c3ccccc3C)no2)nn1	-19.1
O=C(c1ccc(F)cc1)N1C[C@H]2CCC[C@@]2(COCc2ccncc2)C1	16.8
Cc1nc[nH]c1CN1CCCC12CCN(c1ccccn1)CC2	20.9
COc1ccccc1-c1ncc(CN2CCC3(CCN(C)C3)CC2)cn1	18.4
Cc1cc(CNc2ccc(C(F)(F)F)cc2)no1	30.4
CNc1cc(C)nc(C2CN(Cc3ccc(Cl)cn3)CCO2)c1 (stereo not given)	-35.8
CCCc1n[nH]c(C2CN(CCc3cccs3)CCO2)n1 (stereo not given)	-23.9
CN(Cc1nnn(CC2CCC2)n1)C(=O)c1ccccc1	-19.1
Cn1ccc(C(=O)NC2CCC23CCN(Cc2cccnc2)CC3)c1 (stereo not given)	23.5
CC(=O)N[C@H]1CN(S(=O)(=O)N(C)Cc2ccccc2)C[C@@H]1C1CC1	64.4
O=C(NC[C@H]1OC[C@@H](NCc2ccccc2F)[C@@H]1O)Nc1ccccc1	-13.4
Cc1cnc2c(C(=O)N3CCCC(OCc4ccccn4)C3)cnn2c1 (stereo not given)	37.9
Cc1occc(=O)c1OCC(=O)N1CCc2ccccc2C1	-8.04
Cc1ccc2cc(C(=O)N3CCN(S(C)(=O)=O)CC3)[nH]c2c1	-11.4

SMILES	INHIBITION [%]
CCn1ccnc1CN1CCN(CCOc2ccc(C#N)cc2)CC1	52.3
Cc1cc(C)n(CC2CCCN2C(=O)c2cnccn2)n1 (stereo not given)	-3.7
CC1CCN(c2nc3cn(-c4ccccc4)c(=O)c-3c[nH]2)CC1	-21.5
Cc1cc(C(=O)CN2C(=O)c3ccccc3CS2(=O)=O)c(C)[nH]1	56.4
FC(F)(F)c1cc(C2CCNCC2)nc(-c2ccsc2)n1	1.62
CC(C(=O)N1CCCCC1)N1CCN(c2nccs2)CC1 (stereo not given)	41.3
O=C(C1CC1)N1CCC2(CC1)COCCN2Cc1ccc(F)cc1	68.4
COCCn1ccnc1C1CCCN(c2ncnc3c(C)csc23)C1 (stereo not given)	-0.529
CCOCCN1CCN(c2ccc(C#N)cn2)CC1CC (stereo not given)	2.91
CC(C)=CCC1(CO)CCCN(Cc2nccs2)C1 (stereo not given)	-21.1
Cc1nn(C)c2c(N3CCN(C(=O)C4CC4)CC3)ncnc12	44.1
O=C(c1nn[nH]c1Nc1cccc(Cl)c1)N1CCSCC1	8.38
COC1COC2(CCN(C(=O)c3cocn3)CC2)C1 (stereo not given)	39.4
CC(C)C1SCC(=O)Nc2c1c(O)nn2C1CCCC1 (stereo not given)	1.04
Cc1ccccc1CC(=O)N(C)CC1(O)CCCN(c2ccccn2)C1 (stereo not given)	-10.5
Cc1cccc(NC2CCN(C(=O)Nc3cn[nH]c3)CC2)n1	28.8
COCC1CN(C(=O)Cc2ccccn2)Cc2cn(CC3CC3)nc21 (stereo not given)	-26
CC(C)(C)n1ncc2c1NC(=O)CC2c1cccs1 (stereo not given)	-0.87
O=C(c1cccs1)N1CCc2c(nc(N3CCCC3)[nH]c2=O)C1	34
Cc1cc(NC(=O)C(C)N2CCN(c3ccccc3F)CC2)no1 (stereo not given)	8.38
COc1cc(-c2cnnc(NCC3CC3)n2)cc(OC)c1OC	31.7
Cc1n[nH]c(C2CN(C(=O)c3cc4c(s3)CCCC4)CCO2)n1 (stereo not given)	-1.14
